MITF primary: inhibitors of human MITF | AlphaScreen MITF homodimerization, bead proximity signal | inhibition, % at 2.6 µM | 0.91% of 650,000 active; in the data active = inhibition above about 50%
GPR151 ag: human GPR151 activation; PathHunter beta-arrestin GPR151 cells, luminescence; activation, % at 11.2 µM; 1% of 650,000 active; in the data active = activation above about 4.9%
Target sequence (Q8TDV0 whole entry, looked up): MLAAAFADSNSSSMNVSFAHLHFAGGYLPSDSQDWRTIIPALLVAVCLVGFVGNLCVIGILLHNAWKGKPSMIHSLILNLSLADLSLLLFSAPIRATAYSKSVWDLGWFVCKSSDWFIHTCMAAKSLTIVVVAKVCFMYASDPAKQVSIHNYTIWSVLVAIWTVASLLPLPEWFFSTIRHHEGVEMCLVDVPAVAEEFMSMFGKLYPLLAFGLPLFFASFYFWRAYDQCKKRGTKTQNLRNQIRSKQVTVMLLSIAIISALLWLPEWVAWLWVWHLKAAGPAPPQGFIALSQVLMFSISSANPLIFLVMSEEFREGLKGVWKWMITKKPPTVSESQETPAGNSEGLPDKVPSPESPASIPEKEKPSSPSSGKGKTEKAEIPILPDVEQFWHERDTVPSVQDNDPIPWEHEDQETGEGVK
FBW7 activator: activators of human E3 ligase FBW7; 0.13% of 650,000 active; AlphaScreen FBW7–phospho-cyclin E peptide binding, activator screen; normalized activity (activation), % at 26.1 µM; AID 1259310; in the data active = normalized activity above about 1.9%;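 note: purified mutant Fbw7 with reduced substrate affinity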
TEAD-YAP inh: TEAD-YAP interaction inhibition. HEK-TIYL cells, TEAD-Gal4/YAP UAS-luciferase luminescence. inhibition, % at 9.12 µM. 1.4% of 640,000 active. AID 1259422; in the data active = inhibition above about 32%
Numbers stand for hits; n = inactive. This is a sample that favours compounds with a hit; in the whole collection about 3.4% have one here.

SMILES	MITF primary	GPR151 ag	FBW7 activator	TEAD-YAP inh
Cc1cnc(Nc2ccc(N3CCNCC3)cc2)cc1Nc1ccccc1C(N)=O	n	n	n	33
Cc1ccc(C(=O)N/N=C/c2ccc3c(c2)OCO3)cc1	n	n	n	n
Cn1nccc1Nc1nc(NCCc2ccc(O)cc2)c2ncn(-c3ccsc3)c2n1	n	n	n	60
O=C(O)CCC(=O)N(Cc1cccnc1)Cc1cccc(F)c1	n	n	n	49
OC1(c2cccnc2)CCN(Cc2ccc(F)cc2)CC1	n	n	n	n
COc1cc(C(=O)Nc2nc(-c3ccccn3)cs2)cc(OC)c1OC	n	n	n	73.3
O=[N+]([O-])c1c(N2CCCCCC2)ncnc1N1CCCCCC1	n	n	n	n
O=C(COc1ccc(Cl)cc1Cl)NCCCCO	n	n	n	n
O=C(O)c1cc(NS(=O)(=O)c2ccc(Cl)c(C(=O)O)c2)ccc1O	81	n	n	n
CCCS(=O)(=O)N1CC(=O)N(c2ccccc2CC)C(C)(C(=O)NC2CCCCC2)C1 (stereo not drawn)	n	n	n	n
COc1ccc2c(c1)O[C@@H]1COc3cc(OC)c(OC)cc3[C@@H]1C2=O	n	n	n	32
Cc1cccc2nc(Cn3ccccc3=O)cn12	n	n	n	n
CC1Cc2ccccc2N1CC(=O)Nc1sc2c(c1C#N)CCC2 (stereo not drawn)	n	n	n	38
Cc1cc2c(N3CCN(c4ccccn4)CC3)ncnc2s1	n	n	n	41
COc1ccc(CCNC(=O)CN(CCc2ccccc2)S(C)(=O)=O)cc1	n	n	n	n
COc1ccc(/C=C2\C(=O)N(c3cccc(Cl)c3)N=C2C)cc1[N+](=O)[O-]	n	n	n	n
CCOC(=O)N(CC#N)c1ccc(C)cc1	n	n	n	n
COc1cccc(-c2cnc3ccc(NCC4CC4)nn23)c1	n	n	n	47.4
Nc1ccc(-c2ccc(-c3ccc(N)cc3)cc2)cc1	n	n	43	74
O=C(CC1C(=O)NCCN1CC(c1ccccc1)c1ccccc1)NCCc1cscn1 (stereo not drawn)	n	n	n	n
COc1ccc(-c2cc(O)cc(O)c2)cc1	n	n	n	33.9
CC(=O)Nc1ccc(Nc2nc(Nc3ccncn3)nc3c2ncn3-c2ccccc2)cc1	n	n	5.1	n
COc1ccc(NC(=O)c2oc3ccccc3c2NC(C)=O)c(OC)c1	n	n	n	n
O=C(N/N=C/c1cc(Cl)ccc1O)C(=O)Nc1ccccc1OC(F)(F)C(F)F	n	n	n	79.2
COc1ccc(N2C(=O)NC(=O)/C(=C\c3cc([N+](=O)[O-])cc(OC)c3O)C2=O)cc1	n	n	n	n
SMILES	MITF primary	GPR151 ag	FBW7 activator	TEAD-YAP inh
COc1cc(/C=N/Nc2snc(SC)c2C#N)cc(OC)c1OC	n	n	n	34
COc1ccc(N=c2oc3ccc(Br)cc3cc2-c2nc3ccccc3[nH]2)cc1	n	n	n	n
CSC1=C(C#N)C(c2cccs2)C2=C(CCCC2=O)N1 (stereo not drawn)	n	n	n	n
CCC(=O)NC(c1ccccc1)c1cc([N+](=O)[O-])c2cccnc2c1O (stereo not drawn)	84	n	n	n
COc1ccc(C(NC(=O)c2ccccc2)c2ccc3cccnc3c2O)cc1 (stereo not drawn)	n	n	n	38
COc1ccc(N(C(C)C(=O)Nc2cc([N+](=O)[O-])ccc2OC)S(C)(=O)=O)cc1 (stereo not drawn)	n	n	n	50.5
CCOC(=O)N1CCc2c(sc(NC(=O)/C=C/c3ccccc3)c2C(N)=O)C1	n	n	n	40
c1cc(-c2ccc3cnc(Nc4ccc(-n5cnc(N6CCOCC6)n5)cc4)nc3c2)c[nH]1	n	n	n	53
O=C(N/N=C\c1ccc(O)cc1O)c1ccccn1	65	n	n	n
COc1cccc(/C=N\NC(=O)CNc2ccc(C)cc2)c1O	n	n	n	n
Cn1cnc(-c2ccc3cnc(Nc4ccc(-n5cnc(N6CCOCC6)n5)cc4)nc3c2)n1	n	n	n	n
CN1CCN(c2ccc([N+](=O)[O-])cc2C(=O)N2CCCCC2)CC1	n	n	n	n
CCOc1ccc(N/C=C/C(=O)c2ccc(OC)cc2)c([N+](=O)[O-])c1	n	n	n	43.4
CC(C)(C)OC(=O)NC1CCC[C@@H](NC(=O)c2cccc(-n3cc(NC(=O)Cc4ccccc4)cn3)c2)C1 (stereo partly drawn)	n	n	n	n
CCn1c(=N)n(CC(=O)c2ccc(Br)cc2)c2ccccc21	n	n	3.4	n
Nc1cc(S(=O)(=O)O)c(O)c2c1C(=O)c1c(O)c(S(=O)(=O)O)cc(N)c1C2=O	61	n	n	n
Cc1ccc(-c2csc(NC(=O)c3ccc(S(=O)(=O)N(C)C)cc3)n2)c(C)c1	n	n	n	35.3
O=C(CSc1ccc2nnc(-c3cccs3)n2n1)NCc1ccccc1	n	n	n	n
